Gal4-VP16 FLuc: Gal4-VP16 reporter inhibition counter-screen; Drosophila S2 Gal4-VP16 UAS-luciferase, luminescence, 20 h; Potency, µM (titrated, usually from 53.6 µM), usual class: inhibitors; actives 3.5% (n = 310,000); AID 2546;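 note: Gal4-VP16 expression switched on by copper sulfate through the metallothionein promoter; nearly all actives have a fitted effect of over 50% in size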
SW480 rereplic: DNA re-replication induction in SW480 cells. SW480 DNA re-replication, Hoechst DNA content imaging, 48 h. Potency, µM (top dose mostly 46.1 µM), hits mostly activators. actives 1.8% (n = 340,000); note: nearly all actives have a fitted effect of over 55% in size
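SW480 cells exposed to compounds for 48 hr at 37 C, 5% CO2, then Hoechst-stained 40 min. Nuclear DNA content imaged by fluorescence scanning (405 nm excitation, 500-530 nm emission); re-replication scored as increased high-intensity nuclei.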
Chronic BCR inh: blocks chronic active B-cell receptor signaling; Potency, µM (doses to about 46.1 µM), most hits filed as inhibitors; AID 493014; actives 0.05% (n = 340,000); ABC-DLBCL IkBa-CBG/CBR reporter, luminescence ratio, 4 h; active = well fitted inhibition curve with a large enough effect in the signal ratio, with a control signal flat, not every such curve was filed as active; inconclusive = small, poorly fitted or top-dose-only effect, or effect the other way, or a change in a side signal; the % refers to the signal ratio
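Cell line TMD8 (human ABC DLBCL), stably expressing tet-inducible CBG68-IkBa fusion and CBR; IMDM/0.5% FBS; cpd up to 46 uM; dox induction, 4 h, 37C/5% CO2; dual luminescence; green/red ratio; MG132 control.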
Giardia kill: kills Giardia lamblia | Giardia lamblia trophozoite viability | activity change, % at 7.66 µM, hits read low | actives 0.15% (n = 340,000); in the data active = activity change below about -80%; inconclusive = between about -30% and that limit;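 note: parasites exposed to compound for two days anaerobically before the ATP read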
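Media and compound were dispensed first, then trophozoites at 100 cells/well; plates sat 48 hrs at 37 deg C without oxygen before ATP luminescence reagent was added and read after 15-30 min at room temperature.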
MCF10A rerep: induces DNA re-replication in MCF 10a normal breast cells | MCF 10A DNA re-replication, Hoechst nuclear intensity, 48 h | Potency, µM (top dose mostly 46.1 µM), actives largely listed as activators | actives 2.9% (n = 350,000) | AID 624296; note: nearly all actives have a fitted effect of over 50% in size
RORgamma inh: inhibitors of mouse ROR gamma transcriptional activity. Drosophila S2 Gal4-RORgamma UAS-luciferase reporter, 20 h. Potency, µM (highest dose often 53.6 µM), usual class: inhibitors. actives 5.4% (n = 310,000). P51450. AID 2551; note: nearly all actives have a fitted effect of over 60% in size
Target sequence (P51450 whole entry, looked up, the tested form may be a part): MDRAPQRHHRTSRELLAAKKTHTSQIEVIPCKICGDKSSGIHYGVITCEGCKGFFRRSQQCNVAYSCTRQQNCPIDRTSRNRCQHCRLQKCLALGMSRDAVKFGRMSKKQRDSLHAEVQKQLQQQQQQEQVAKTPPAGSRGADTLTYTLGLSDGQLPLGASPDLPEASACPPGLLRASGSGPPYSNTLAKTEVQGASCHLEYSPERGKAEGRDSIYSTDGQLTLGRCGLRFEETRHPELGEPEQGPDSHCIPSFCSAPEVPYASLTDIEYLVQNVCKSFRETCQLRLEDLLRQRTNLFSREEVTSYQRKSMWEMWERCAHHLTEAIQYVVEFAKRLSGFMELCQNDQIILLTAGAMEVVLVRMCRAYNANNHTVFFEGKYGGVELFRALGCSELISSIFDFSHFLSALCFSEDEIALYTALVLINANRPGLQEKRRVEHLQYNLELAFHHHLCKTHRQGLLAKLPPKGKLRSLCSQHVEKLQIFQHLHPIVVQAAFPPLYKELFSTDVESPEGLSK
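In this cell-based reporter format, copper sulfate (700 uM final) drives Gal4–ROR gamma fusion expression from a metallothionein promoter in Drosophila Schneider cells; compounds preincubated 1 hr, reporter read after 20 hr at ambient temperature.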
Each line names hits and unclear results; the compound was inactive in the other large screens. Sampled rows, rich in hits. Any-hit rate of the full collection: about 8.3%. Unless noted, calls come from the whole dose curve; as a rule, active = well fitted curve in the direction sought with a large enough effect; inconclusive = small, poorly fitted or top-dose-only effect, or another doubt; inactive = no such curve, though single readings can be large; an effect the other way counts as inactive or inconclusive.

CC(C)(C)c1ccc(-c2n[nH]c(=S)n2CC2CCCO2)cc1 (stereo not drawn)	Gal4-VP16 FLuc 10µM, RORgamma inh 2.8µM
O=C(NC(=S)N1CCc2ccccc21)c1ccccc1Br	Gal4-VP16 FLuc 0.89µM, Chronic BCR inh inconclusive, RORgamma inh 0.1µM
O=C(/C=C/NNC(=O)c1ccccc1)c1ccccc1	Gal4-VP16 FLuc inconclusive, SW480 rereplic inconclusive, Chronic BCR inh inconclusive, MCF10A rerep inconclusive, RORgamma inh 7.9µM
Oc1c(Cl)cc(CN2CCOCC2)c2cccnc12	SW480 rereplic inconclusive, MCF10A rerep 12µM (no result: Gal4-VP16 FLuc, RORgamma inh)
COc1ccc(C)cc1NC(=O)CNC(C)C(=O)Nc1cc(Cl)ccc1Cl (stereo not drawn)	none
CCCCNC(=S)Nc1ccc(OC)nc1	RORgamma inh 10µM
O=C1OCC2=C1C(c1ccc(F)cc1)c1cc3c(cc1N2)OCO3 (stereo not drawn)	SW480 rereplic 0.16µM, Chronic BCR inh inconclusive, MCF10A rerep inconclusive
O=C1C(=O)c2ccccc2C(O)=C1C1CCC(c2ccc(Cl)cc2)CC1 (stereo not drawn)	Gal4-VP16 FLuc 5µM, MCF10A rerep 0.033µM, RORgamma inh 13µM
CCCc1cc(=O)oc2c3c(cc(OCC(=O)N[C@@H](C)C(=O)O)c12)OC(C)(C)CC3	none
Cc1cccc(C)c1OCC(=O)N=Nc1c(O)[nH]c2ccc(Br)cc12	SW480 rereplic inconclusive, MCF10A rerep 21µM
O=C(Cc1ccccc1)NC(=S)Nc1ccc2oc(-c3ccccc3F)nc2c1	Gal4-VP16 FLuc inconclusive, SW480 rereplic inconclusive, Chronic BCR inh inconclusive, RORgamma inh 3.98µM
CCc1n[nH]c(=S)n1/N=C/c1c(O)ccc2ccccc12	Gal4-VP16 FLuc 20µM, RORgamma inh inconclusive
CCOC(=O)Cn1c(CN2CCc3ccccc3C2)nc2c1c(=O)n(C)c(=O)n2C	Gal4-VP16 FLuc 3.98µM, Chronic BCR inh inconclusive
Cc1cccc(C)c1OCC(=O)OC/C(O)=C(\C#N)c1nc2ccccc2[nH]1	Gal4-VP16 FLuc 17.8µM, SW480 rereplic inconclusive, RORgamma inh 10µM
CCOC(=O)N/N=C/c1ccccc1OCc1ccc(Cl)cc1	RORgamma inh inconclusive
CC1CCN(S(=O)(=O)c2nnc(NC(=O)COc3ccccc3)s2)CC1	none
CC(C(=O)NC1C=CS(=O)(=O)C1)N1C(=O)/C(=C/c2cccc(Cl)c2)SC1=S (stereo not drawn)	Chronic BCR inh inconclusive, Giardia kill inconclusive, MCF10A rerep inconclusive, RORgamma inh inconclusive
Cc1ccn2cc(CSc3ccccc3)nc2c1	Gal4-VP16 FLuc 8.91µM, Chronic BCR inh inconclusive, RORgamma inh 12.6µM
Cc1ccc(S(=O)(=O)NCC(C)n2cncn2)cc1C (stereo not drawn)	none
C=CCn1c(CSc2nnc(-c3ccccc3)n2C)n[nH]c1=S	MCF10A rerep inconclusive
S=C(NCCc1ccncc1)Nc1cccc2ccccc12	Gal4-VP16 FLuc inconclusive, RORgamma inh 10µM
CCSc1nnc(NC(=O)CSc2ncccn2)s1	Chronic BCR inh inconclusive (no result: Gal4-VP16 FLuc)
CCOc1cc(C(=O)NC2CCCCCCC2)cc(OCC)c1OCC	none (no result: Gal4-VP16 FLuc, Chronic BCR inh, RORgamma inh)
Cc1ccc(NC(=O)COC(=O)C2CCC2)cc1S(=O)(=O)N1CCOCC1	none (no result: Gal4-VP16 FLuc, RORgamma inh)
CCOc1ccc2c(c1)-c1c(ssc1=S)C(C)(C)N2C(=O)CSC1=NCCS1	SW480 rereplic inconclusive, Chronic BCR inh inconclusive, RORgamma inh 3.16µM
C=C(C)C1Cc2c(C)nn(-c3cccc4cccnc34)c2C1 (stereo not drawn)	Chronic BCR inh inconclusive, RORgamma inh 14µM
CCCC1(C(=O)OC)NC(c2ccc(OC)c(OC)c2)C2C(=O)N(c3cccc(C(C)=O)c3)C(=O)C21 (stereo not drawn)	Chronic BCR inh inconclusive
COC(=O)c1ccc(CSc2ccc3nnc(-c4ccccn4)n3n2)o1	Gal4-VP16 FLuc inconclusive, Chronic BCR inh inconclusive, RORgamma inh 11µM
CCOC(=O)c1c(NC(=S)Nc2ccccc2)sc(C)c1C	Gal4-VP16 FLuc inconclusive, RORgamma inh 3.55µM
